Cruzain Triton: cruzain (T. cruzi) inhibition with detergent | purified cruzain, Z-FR-AMC fluorescence, 0.01% Triton | Potency, µM, actives largely listed as inhibitors | 200,000 tested, 0.43% active | AID 1478; further: nearly all actives have a fitted effect of over 40% in size
Target sequence (P25779 123-467 limits assumed): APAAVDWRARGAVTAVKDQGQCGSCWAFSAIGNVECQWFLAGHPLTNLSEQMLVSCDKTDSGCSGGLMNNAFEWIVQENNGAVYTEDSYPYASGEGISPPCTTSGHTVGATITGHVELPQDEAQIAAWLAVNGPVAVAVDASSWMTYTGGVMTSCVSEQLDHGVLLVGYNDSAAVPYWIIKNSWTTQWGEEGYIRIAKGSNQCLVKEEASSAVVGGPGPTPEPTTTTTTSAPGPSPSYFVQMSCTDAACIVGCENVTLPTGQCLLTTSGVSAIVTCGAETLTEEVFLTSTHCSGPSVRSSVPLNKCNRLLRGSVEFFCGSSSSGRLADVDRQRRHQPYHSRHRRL
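Read-out: AMC fluorescence (360 nm excitation, 450 nm emission), four reads over 2 min, first-to-third difference used. Conditions: cruzain 1.5 nM, Z-FR-AMC 2 uM, pH 5.5 acetate, 5 mM DTT, 0.01% Triton X-100.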
Cruzain inh noDet: cruzain (T. cruzi) inhibition without detergent. P25779. purified cruzain, Z-FR-AMC fluorescence, no detergent. Potency, µM, most hits filed as inhibitors. 200,000 tested, 2.3% active. AID 1476; further: nearly all actives have a fitted effect of over 40% in size
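Purified cruzain at 1.5 nM, pre-incubated 15 min with compound at room temperature in 100 mM sodium acetate pH 5.5, 5 mM DTT, 0.00005% Triton X-100. Reaction started with 2 uM Z-FR-AMC; AMC fluorescence increase over 60 s gives rate.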
Numbers stand for hits; . = inactive; ? = inconclusive; ! = not active in a repeat. Compounds with a hit are over-represented: about 2.5% of the library has one in this group of screens. The call rests on the fitted dose curve; in most records, active means well fitted curve in the direction sought with a large enough effect; inconclusive means small, poorly fitted or top-dose-only effect, or another doubt; inactive means no such curve, though single readings can be large; an effect the other way counts as inactive or inconclusive.

SMILES	Cruzain Triton	Cruzain inh noDet
N#Cc1nc(-c2ccco2)oc1N1CCN(C(c2ccccc2)c2ccccc2)CC1	.	?
COc1ccc(COc2cc(-c3cccc(OC)c3)nc3ccc(NC(=O)c4ccc(C)cc4)cc23)cc1	.	7.9µM
Cc1ccc(/C=C(\C#N)c2nn(-c3ccccc3)c(N)c2C#N)cc1	.	.
C=CCNC(=O)/C(C#N)=C\c1cc(Cl)c(O)c(OCC)c1	.	.
CN(C)C1C(=O)C(C(N)=O)=C(O)[C@@]2(O)C(=O)C3=C(O)c4c(O)ccc(Cl)c4[C@@H](O)C3C[C@@H]12 (some centres undefined)	.	.
CC1(C)CCC2=C(O1)c1ccccc1C(=O)C2=O	.	.
COc1ccc(-c2noc(-c3ccc(N4CCC(C)CC4)c([N+](=O)[O-])c3)n2)cc1OC	.	20µM
N#Cc1cccc(NC(=O)CCNS(=O)(=O)c2ccc3c(c2)CCN3C(=O)C2CC2)c1	.	.
CCCCOC(=O)c1ccc(NC(=O)Cn2nnc3sc4c(c3c2=O)CCCC4)cc1	.	.
O=C(CN1C(=O)c2ccccc2C1=O)OC(C(=O)c1ccc(Cl)cc1)c1ccccc1 (centres undefined)	.	32µM
O=C1C(SCCO)=C(SCCO)C(=O)c2ccccc21	?	25.1µM!
COc1ccc2c(c1)O[C@@H](c1cccc(C(F)(F)F)c1)[C@H](OC(=O)NCc1ccco1)C2=O	.	.
CCOc1ccccc1NC(=O)CSC1=C(C#N)C(c2ccco2)C(C(=O)Nc2nc3ccccc3s2)=C(C)N1 (centres undefined)	.	7.9µM
CC(=O)Nc1ccc(/C=N/NC(N)=S)cc1	.	11µM
O=C1CCCC(=O)N1c1ccc(Oc2ccc(Cl)cc2)cc1	.	.
COc1ccc(S(=O)(=O)n2nc(OC(=O)c3ccc(C)cc3)cc2N)cc1	.	.
c1ccc(CCc2cccnc2)nc1	.	.
O=C(NC1CCCC1)c1ccc2c(=O)n(Cc3ccccc3)c(SCc3ccccc3F)nc2c1	.	.
COc1ccc(C2CC(c3cccs3)=NN2c2nc(-c3ccccc3)cs2)cc1OC (centres undefined)	.	7.94µM
C#CCCCCCCCCCCCC(O)CC(O)COC(C)=O (centres undefined)	.	.
CC(=O)NCCNc1ncnc2ccc(-c3cccc(NS(C)(=O)=O)c3)cc12	.	.
O=C(COC(=O)CCOc1ccccc1)Nc1ccc(Cl)cn1	.	.
COC(=O)c1c(NC(=S)Nc2ccc(CC(=O)O)cc2)sc(C)c1C	.	.
S=P(C1CCCCC1)(C1CCCCC1)[C@H](c1cccnc1)N1CCCC1	.	.
O=C(N/N=C/c1c[nH]c2ccccc12)c1cc(-c2ccccc2)n[nH]1	.	.
SMILES	Cruzain Triton	Cruzain inh noDet
Cc1ccc(C(=O)NC(=S)Nc2ccc(NC(=O)c3cccs3)cc2)cc1[N+](=O)[O-]	.	10µM
Cc1cc(C)cc(NC(=O)Cc2c(C(=O)O)c(C)cn2C)c1	.	.
CCCCCCN(CCCCCC)C(=O)Cc1c(-c2ccc(F)cc2)[nH]c2ccccc12	.	32µM
Cc1ccc(NC(=O)c2cncc(Br)c2)c([N+](=O)[O-])c1	.	.
O=C(NNC(=O)c1cc2cc3ccccc3nc2s1)c1cccc(Cl)c1	?	25.1µM
O=C(O)c1cc2ccc3ccccc3c2oc1=O	?	25µM
CCOC(=O)c1sc(NC(=O)COC(=O)CNC(=O)c2ccco2)c(C(=O)OCC)c1C	.	?
COc1cccc(C2CC(c3cccs3)=NN2C(=O)CSc2nc3c(cnn3-c3ccc(F)cc3)c(=O)[nH]2)c1OC (centres undefined)	3.5µM	?
O=C(CN1C(=O)CCc2cc(S(=O)(=O)N3CCOCC3)ccc21)Nc1cccc(Cl)c1	.	.
O=C(CN1C(=O)COc2ccc(Cl)cc21)Nc1cccc(C(=O)O)c1	.	.
COc1cccc(-n2c(SCc3cc(=O)oc4cc(O)c(O)cc34)nc3ccccc3c2=O)c1	.	25µM
CNc1oc(-c2ccccc2Cl)nc1P(=O)(c1ccccc1)c1ccccc1	.	?
CCC(Oc1ccccc1)C(=O)Nc1ccc(-c2nnc(-c3ccco3)o2)cc1 (centres undefined)	.	.
CCOC(=O)C1CCN(C(=O)CSc2n[nH]c(-c3ccc(OC)cc3)n2)CC1	.	.
Cc1ccc(NC(=O)Nc2nnc(N(CC(C)C)CC(C)C)s2)cc1Cl	.	.
COc1cccc(NC(=O)CSC2=Nc3ccccc3C3=NC(CC(=O)NCCc4ccccc4)C(=O)N23)c1 (centres undefined)	.	?
CCc1cccc(N2C(=O)N(Cc3c(F)cccc3Cl)c3ccccc3S2(=O)=O)c1	.	.
Cn1cnc(S(=O)(=O)N2CCCC(C(=O)NCc3ccccc3)C2)c1 (centres undefined)	.	.
COc1cccc(-c2nnc3n2N=C(c2cccc(Br)c2)CS3)c1	.	7.9µM
COc1cccc(-c2nnc3sc(-c4ccccc4)nn23)c1	.	?
COc1ccc(N2CCN(S(=O)(=O)c3ccc(-c4cc(C(F)(F)F)on4)s3)CC2)cc1	.	.
O=C(OCN1C(=O)c2ccccc2C1=O)C1CCCCC1	.	.
CC(CNC(=O)c1ccc(CSc2nc3ccncc3n2Cc2cccc(F)c2)cc1)c1ccccc1 (centres undefined)	.	.
COc1ccc2cc(CNc3ccc(C)cc3)c(=O)n(CC(=O)Nc3ccc(C)cc3Cl)c2c1	.	.
Cc1oc(C)c2c(=O)cc(-c3ccc4c(c3)OCO4)cc(OC(=O)c3cccc(Cl)c3)c12	.	?
SMILES	Cruzain Triton	Cruzain inh noDet
CC1CCN(S(=O)(=O)c2ccc(NC(=O)Cn3nnc(-c4ccccc4)n3)cc2)CC1	.	?
CC1=CN2C(=N)/C(=C/c3cn(CCCOc4ccccc4C)c4ccccc34)C(=O)N=C2S1	.	3.2µM
CN(C)C1(CNC(=O)COc2cccc(Cl)c2)CCCCC1	.	.
N[C@@H](C(=O)O)c1ccc(C(=O)O)cc1	.	.
COc1ccc(CC(=O)Nc2ccc(-c3noc(-c4cccc(OC)c4)n3)cc2)cc1	.	7.9µM
COc1ccc(CNC(=O)Cn2nnc(-c3ccc(NC(=O)C4CCCCC4)cc3)n2)cc1	.	10µM
O=C(CSCc1ccc(F)cc1)N1CCc2c([nH]c3ccccc23)C1c1ccc(Cl)cc1 (centres undefined)	.	7.94µM
CC1=C(C(=O)Nc2ccccc2)C(c2ccccc2Cl)n2ncc(C(=O)Nc3cccc(C)c3)c2N1 (centres undefined)	.	20µM
N#Cc1nc(Cc2cccc3ccccc23)oc1N1CCOCC1	.	.
O=C(Cc1ccc(Cl)cc1)Nc1ccc(N2CCCC2)cc1	.	6.31µM
O=C(Nc1nc2c(s1)CCCC2)c1cccnc1	.	.
CCCCC/C=C\C/C=C\C/C=C\C/C=C\CCCC(=O)N[C@H](C)CO	.	.
CC(=O)Nc1ccc(NC(=O)c2c(C)nn(-c3ccccc3)c2-n2cccc2)cc1	.	?
COc1cc(NC(=O)C(NC(=O)C2CCC(C)CC2)C(C)C)cc(OC)c1OC (centres undefined)	.	.
CCc1nn(-c2ccccc2)c(N)c1C#N	.	.
CC(C)CCNC(=O)[C@H](CC(C)C)NC(=O)[C@H]1O[C@@H]1C(=O)O	0.1µM	0.1µM
COc1ccc(C(=O)C2CN(c3ccccc3)CC2c2ccc(Cl)cc2)cc1 (centres undefined)	.	15.8µM
CCn1c2ccccc2c2cc(NC(=O)CSc3nnc(-c4cccc(C)c4)o3)ccc21	.	7.9µM

Bioassay records: PubChem BioAssay, National Center for Advancing Translational Sciences (NCATS)
